Experimental findings from PubChem BioAssay (NCATS) are described below.

Inconclusive results are not listed. Where a call stands in place of a potency, no number is given. The source made the active and inactive calls. The call rests on the fitted dose curve; in most records, active means well fitted inhibition curve with a large enough effect; inconclusive means small, poorly fitted or top-dose-only effect; inactive means flat fitted curve, though single readings scatter.
Potency means the concentration at half of the fitted maximal effect.

Chain of Dual specificity protein kinase CLK4 (Homo sapiens) (Q9HAZ1 whole entry, looked up): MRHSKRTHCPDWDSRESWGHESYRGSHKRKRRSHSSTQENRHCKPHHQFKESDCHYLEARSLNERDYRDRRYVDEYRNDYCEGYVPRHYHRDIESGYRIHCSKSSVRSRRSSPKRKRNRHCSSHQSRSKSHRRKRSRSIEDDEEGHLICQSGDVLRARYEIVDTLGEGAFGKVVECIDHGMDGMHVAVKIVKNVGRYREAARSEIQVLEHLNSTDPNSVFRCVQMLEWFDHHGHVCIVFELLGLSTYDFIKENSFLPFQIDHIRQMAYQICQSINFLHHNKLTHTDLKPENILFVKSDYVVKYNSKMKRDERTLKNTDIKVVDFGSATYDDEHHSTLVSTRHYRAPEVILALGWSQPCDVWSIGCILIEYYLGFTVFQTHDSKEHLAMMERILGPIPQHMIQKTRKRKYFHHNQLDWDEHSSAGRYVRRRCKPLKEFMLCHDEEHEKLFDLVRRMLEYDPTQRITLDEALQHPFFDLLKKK

For the experiment, the target named is Dual specificity protein kinase CLK4 (Homo sapiens) (UniProt Q9HAZ1). The experiment is described as follows: qHTS Assay for Inhibitors of CDC-like Kinase 4 (ADP-FP Assay) (AID 1795). Further: nearly all actives have a fitted effect of over 60% in size. Conditions: Transcreener ADP fluorescence polarization; series mostly up to 50 µM. An outline of the steps:
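Clk4 6.25 nM; RS peptide 100 uM; ATP 1 uM; 25 mM Tris pH 7.5, 10 mM MgCl2; 1 h reaction. ADP detected via antibody/orange tracer FP displacement; TG003 positive control.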
(qHTS replaces the single test concentration by a dilution series.)
For the compound `CN(C)Cc1ccccc1-c1cc(N(C)Cc2ccco2)ncn1`, the Potency entry is “inactive”.

As for `c1cncc(-c2cncnc2NC2CCNCC2)c1`, the Potency entry was “inactive”.

For `Cn1cc(-c2nc3cnc(Oc4ccccc4)nc3n(C)c2=O)c2ccccc21`, the Potency entry was “inactive”.

On to `CN(C)c1ncc2nc(-c3ccccc3)c(=O)n(-c3ccccc3)c2n1`, for which the Potency entry was “inactive”.

Regarding `CN1CCN(c2ncc3nc(-c4cc(F)cc(F)c4)c(=O)n(C4CC4)c3n2)CC1`, the Potency result was “inactive”.

Consider `O=c1c(-c2ccc(F)cc2)nc2cnc(N3CCNCC3)nc2n1Cc1ccc(F)cc1`, for which the Potency result was “inactive”.

In the case of `O=c1c(-c2cc(F)cc(F)c2)nc2cncnc2n1-c1ccccc1`, the Potency entry was “inactive”.

With `CN(Cc1ccco1)c1ncncc1-c1ccccc1Cl`, the Potency entry was “inactive”.

Take `O=c1cnc2cnc(N3CCOCC3)nc2n1CCc1ccccc1`: the Potency was 8.91 µM (active).

With `CN1CCN(c2ncncc2-c2ccc(C(=O)N(C)C)cc2)CC1`, the Potency result was “inactive”.

Regarding `CC(=O)NCCNc1ncncc1-c1ccccc1C`, the Potency entry was “inactive”.

Consider `COCCn1c(=O)cnc2cnc(Oc3ccccc3)nc21`, for which the Potency entry was “inactive”.

As for `COCCn1c(=O)c(-c2ccc(Cl)cc2)nc2cnc(Oc3cccc(Cl)c3)nc21`, the Potency result was “inactive”.

Turning to `COc1ccc(CNc2ccnc(-c3ccc4c(c3)OCO4)n2)c(OC)c1`, the Potency result is “inactive”.

For `COc1ncc2nc(-c3cc(F)cc(F)c3)c(=O)n(C)c2n1`, the Potency result was “inactive”.

As to `COc1cccc(Nc2ncc3nc(-c4ccccc4)c(=O)n(Cc4cccs4)c3n2)c1`, the Potency result was “inactive”.

As to `COc1ccc(-c2nc3cnc(N4CCN(C)CC4)nc3n(Cc3ccc(F)cc3)c2=O)cc1`, the Potency result is “inactive”.

`COCCn1c(=O)c(-c2cc(F)cc(F)c2)nc2cnc(N3CCOCC3)nc21`: the Potency entry is “inactive”.

In the case of `CN(C)c1ncnc2ccc(-c3cccnc3)cc12`, the Potency is 12.6 µM (active).

Regarding `CCNc1ncc2nc(-c3cn(C)c4ccccc34)c(=O)n(Cc3cccc(OC)c3)c2n1`, the Potency entry is “inactive”.

Turning to `COc1ccc(Oc2ncc3nc(C)c(=O)n(-c4ccccc4)c3n2)cc1`, the Potency result is “inactive”.

In the case of `CN(C)Cc1ccccc1-c1nc(NCc2cccs2)c2ccccc2n1`, the Potency result is “inactive”.

In the case of `CN(Cc1ccco1)c1ncncc1-c1cccc(C#N)c1`, the Potency result is “inactive”.

With `O=c1c(-c2ccc(F)cc2)nc2cnc(N3CCOCC3)nc2n1Cc1cccs1`, the Potency entry is “inactive”.

`CCNc1ncc2nc(-c3ccc(Cl)cc3)c(=O)n(C[C@H]3CCCO3)c2n1`: the Potency entry was “inactive”.

As for `COc1ccc(-n2c(=O)c(-c3cccs3)nc3cnc(N(C)C)nc32)cc1`, the Potency result was “inactive”.

Take `Cn1cc(-c2nc3cnc(Oc4ccccc4)nc3n(C3CC3)c2=O)c2ccccc21`: the Potency entry is “inactive”.

For `O=c1c(-c2cccs2)nc2cnc(N3CCOCC3)nc2n1Cc1ccc(F)cc1`, the Potency entry is “inactive”.

On to `O=c1c(-c2ccc(F)cc2)nc2cnc(Nc3ccccc3)nc2n1C[C@H]1CCCO1`, for which the Potency result was “inactive”.

For the compound `O=c1c(-c2cc(F)cc(F)c2)nc2cncnc2n1Cc1ccccc1`, the Potency result was “inactive”.

`c1ccc(Nc2cc(-c3ccoc3)ncn2)cc1`: the Potency entry was “inactive”.

Take `COc1ccc(Oc2ncc3nc(-c4cn(C)c5ccccc45)c(=O)n(C4CC4)c3n2)cc1`: the Potency result is “inactive”.

For the compound `COCCNc1ncncc1-c1c(C)noc1C`, the Potency result was “inactive”.

As for `Cc1noc(C)c1-c1ccc2ncnc(Nc3ccc(F)cc3)c2c1`, the Potency was 3.16 µM (active).

In the case of `O=c1c(-c2cccs2)nc2cnc(N3CCOCC3)nc2n1Cc1cccs1`, the Potency result is “inactive”.

On to `Cc1noc(C)c1-c1ccc2ncnc(N(C)C)c2c1`, for which the Potency is 2 µM (active).

Take `CC(=O)NCCNc1ncnc2ccc(-c3c(C)noc3C)cc12`: the Potency was 7.08 µM (active).

Consider `CN(C)c1ncc2nc(-c3cn(C)c4ccccc34)c(=O)n(C[C@H]3CCCO3)c2n1`, for which the Potency result is “inactive”.

Take `CN1CCN(c2ncc3nc(-c4ccc(Cl)cc4)c(=O)n(Cc4cccs4)c3n2)CC1`: the Potency entry is “inactive”.

On to `CN(Cc1ccco1)c1ncncc1-c1ccoc1`, for which the Potency result was “inactive”.
